The source of these data is PubChem BioAssay.

The nature of test [1]: anti-His antibody binders, primary screen, artefact control for SMM control protein annotation, biochemical, small-molecule microarray, 635 nm fluorescence (AID 1128).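 Note: score merges feature fluorescence with signal-to-noise for each printed compound spot.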 To be noted: anti-His Alexa647 antibody binding, higher = more signal.
For test [2], the system named is Human papillomavirus type 1a E7 protein (residues 1-88). Description: HPV1a E7 small-molecule binders, primary screen, biochemical, small-molecule microarray, residues 1-88, 635 nm (AID 1129). The settings on record: small-molecule microarray binding, fluorescence 635 nm; higher = more signal.
Test [3] has as its target Focal adhesion kinase 1 (Homo sapiens) (UniProt Q05397). Description: small-molecule microarray binders of FAK, primary screen, biochemical, 635/667 nm fluorescence, BSA, DTT (AID 1130).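 Note: composite of spot emission at 667 nm and signal to noise over triplicate slides.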 To be noted: PTK2 binding, 635 nm fluorescence, higher = more signal.
The test system of test [4] is Fibrinogen (Alexa647-labelled). As to the kind of experiment: fibrinogen binders on compound microarrays, profiling panel, artefact control for SMM control-protein annotation, biochemical, small-molecule microarray, 635/667 nm fluorescence (AID 1131).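 Note: z-score merges 667 nm fluorescence with per-spot signal-to-noise over triplicate slides.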 To be noted: fibrinogen-A647 binding fluorescence, higher = more signal.
The target in test [5] is Follistatin (Homo sapiens) (UniProt P19883). Description: follistatin binders on small-molecule microarrays, primary screen, biochemical, small-molecule microarray, 635/667 nm fluorescence (AID 1132). To be noted: FST binding, 635 nm fluorescence, higher = more signal.
The target in test [6] is Fibroblast growth factor 2 (Homo sapiens) (UniProt P09038). Description: FGF2 binders on small-molecule microarrays, primary screen, biochemical, small-molecule microarray, 635/667 nm fluorescence (AID 1133). The settings on record: small-molecule microarray binding, FGF2, fluorescence 635/667; higher = more signal.
The nature of test [7]: mitochondrial membrane potential change in A549 cells, profiling panel, cell-based, JC-1 fluorescence, basal, 24 h, 100 nL (AID 1138).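 Note: A549 lung adenocarcinoma cells under basal conditions with no added stimulus; test concentration not given here.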 To be noted: higher = more signal.
A further test concerns Lefty1. Description: Lefty1 binders on small-molecule microarrays, primary screen, biochemical, small-molecule microarray, 635/667 nm fluorescence (AID 1139). To be noted: small-molecule microarray binding, fluorescence 635/667; higher = more signal.
For test [8], the system named is wheat germ agglutinin (Triticum aestivum), Alexa647-labelled. Description: wheat germ agglutinin binders on compound microarrays, profiling panel, artefact control for SMM control-protein annotation, biochemical, small-molecule microarray, 635/667 nm fluorescence (AID 1140).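 Note: score merges 667 nm feature emission with signal to noise over triplicate slides.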 To be noted: WGA-A647 binding, 635 nm fluorescence, higher = more signal.
Test [9] has as its target Luciferin 4-monooxygenase (Photinus pyralis) (UniProt P08659). As to the kind of experiment: firefly luciferase enzyme inhibitors, primary screen, biochemical, luminescence, purified enzyme, 2006 set (AID 1141).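 Note: cell-free assay with purified firefly luciferase at 100 ng per well in PBS; test concentration not given here.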 To be noted: SteadyGlo luminescence, 30 min, higher = more signal, called active from +8 up or from −8 down.
The test system of test [10] is Wnt5a (protein binding on small-molecule microarray). As to the kind of experiment: Wnt5a binders on small-molecule microarray, primary screen, biophysical, 635/667 nm fluorescence (AID 1142).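 Note: fluorescence read at 667 nm with signal to noise per printed feature.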 To be noted: 635 nm fluorescence, higher = more signal.
A short description of test [11]: cell viability in Huh7 cells, primary screen, cytotoxicity control for HCV replication inhibitor project, CellTiter-Glo luminescence, basal, 48 h (AID 1143).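 Note: Huh7 hepatoma cells carrying a hepatitis C replication reporter with no stimulus; test concentration not given here.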 To be noted: Huh7 HCV replicon, higher = more signal, called active from +8 up or from −8 down.
Test [12] can be described thus: P. aeruginosa biofilm formation inhibitors, primary screen, PAO1 strain, BacTiter-Glo luminescence, LB-PBS (AID 1144). To be noted: 12 h, higher = more signal.
Test [13] in a line: CREB reporter modulators without forskolin, primary screen, cell-based, PC12, CRE-LacZ reporter, unstimulated (AID 1145). The settings on record: no forskolin, luminescence, 4.5 h, higher = more signal, called active from +8 up or from −8 down.
Test [14] in a line: CREB reporter modulators under forskolin, primary screen, cell-based, PC12, CRE-LacZ reporter, forskolin-stimulated (AID 1146).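 Note: PC12 cells with 6xCRE LacZ reporter stimulated by forskolin 10 µM; beta-galactosidase reporter signal reflecting CREB driven transcription.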 The settings on record: luminescence, 4.5 h, higher = more signal, called active from +8 up or from −8 down.
Test [15] concerns the target Streptavidin (Streptomyces avidinii) (UniProt P22629). Description: streptavidin binders on small-molecule microarray, primary screen, artefact control for SMM compound annotation, biophysical, 635/667 nm fluorescence (AID 1147).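 Note: signal reflects streptavidin binding to arrayed compounds as a control protein.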 The settings on record: streptavidin binding, higher = more signal.
Test [16] is described as follows: small-molecule binders of probe aInhba, primary screen, biochemical, small-molecule microarray, 635/667 nm fluorescence (AID 1148).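 Note: score merges 667nm spot fluorescence with signal-to-noise for antibody binding to printed compounds.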 To be noted: higher = more signal.
For test [17], the target named is Torsin-1A (Homo sapiens) (UniProt O14656). Description: torsin A binders from cell lysate, primary screen, small-molecule microarray, wild-type, 635/667 nm (AID 1149). The settings on record: COS7 hTOR1A-WT lysate, 635 nm fluorescence, higher = more signal.
Test [18] shares this target. Description: small-molecule binders of mutant TOR1A in lysate, primary screen, cell lysate, small-molecule microarray, COS7 lysate, 635/667 nm fluorescence (AID 1150).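 Note: score pools 667 nm emission and signal to noise measuring lysate protein binding.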 The settings on record: COS7 hTOR1A mutant lysate, 635 nm fluorescence, higher = more signal.
The test system of test [19] is Sonic hedgehog protein (Shh). Description: small-molecule binders of Shh protein, primary screen, biochemical, small-molecule microarray, 635/667 nm fluorescence (AID 1151).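 Note: Shh protein binding to compounds spotted on small-molecule microarray slides; score combines spot fluorescence intensity with signal-to-noise across triplicate slides.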 To be noted: small-molecule microarray binding, 635 nm fluorescence; higher = more signal.

Calls of active or inactive are those of the source. Unless noted, the rule behind the calls is not given here.

Focal adhesion kinase 1 (Homo sapiens), sequence (Q05397 whole entry, looked up): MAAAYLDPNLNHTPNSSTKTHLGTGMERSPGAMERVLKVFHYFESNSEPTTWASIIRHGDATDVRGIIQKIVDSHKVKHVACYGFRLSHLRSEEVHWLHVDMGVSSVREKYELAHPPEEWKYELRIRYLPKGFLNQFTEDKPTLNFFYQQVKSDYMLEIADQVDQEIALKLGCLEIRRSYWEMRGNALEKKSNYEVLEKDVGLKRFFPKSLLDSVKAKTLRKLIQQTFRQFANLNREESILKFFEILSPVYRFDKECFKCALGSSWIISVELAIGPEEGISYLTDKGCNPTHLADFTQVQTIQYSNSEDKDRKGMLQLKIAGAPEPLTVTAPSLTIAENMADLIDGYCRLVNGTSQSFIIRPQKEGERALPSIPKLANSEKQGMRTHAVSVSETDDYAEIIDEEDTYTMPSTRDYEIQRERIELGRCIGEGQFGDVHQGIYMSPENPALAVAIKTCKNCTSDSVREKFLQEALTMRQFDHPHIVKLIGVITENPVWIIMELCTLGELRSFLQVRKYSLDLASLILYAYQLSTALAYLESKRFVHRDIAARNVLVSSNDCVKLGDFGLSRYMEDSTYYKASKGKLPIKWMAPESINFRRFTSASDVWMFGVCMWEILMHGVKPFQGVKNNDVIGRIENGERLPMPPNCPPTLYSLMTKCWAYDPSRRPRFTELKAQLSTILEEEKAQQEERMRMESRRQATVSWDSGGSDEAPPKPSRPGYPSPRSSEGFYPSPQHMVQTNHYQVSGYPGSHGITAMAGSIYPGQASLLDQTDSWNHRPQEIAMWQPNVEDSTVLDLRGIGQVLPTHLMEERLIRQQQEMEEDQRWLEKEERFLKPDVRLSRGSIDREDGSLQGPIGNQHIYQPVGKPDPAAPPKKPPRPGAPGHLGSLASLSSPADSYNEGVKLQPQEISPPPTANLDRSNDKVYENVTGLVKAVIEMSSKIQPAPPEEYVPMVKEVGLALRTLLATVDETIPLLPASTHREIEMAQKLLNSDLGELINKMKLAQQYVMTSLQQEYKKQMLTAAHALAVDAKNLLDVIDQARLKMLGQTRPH
Fibroblast growth factor 2 (Homo sapiens), sequence (P09038 whole entry, looked up): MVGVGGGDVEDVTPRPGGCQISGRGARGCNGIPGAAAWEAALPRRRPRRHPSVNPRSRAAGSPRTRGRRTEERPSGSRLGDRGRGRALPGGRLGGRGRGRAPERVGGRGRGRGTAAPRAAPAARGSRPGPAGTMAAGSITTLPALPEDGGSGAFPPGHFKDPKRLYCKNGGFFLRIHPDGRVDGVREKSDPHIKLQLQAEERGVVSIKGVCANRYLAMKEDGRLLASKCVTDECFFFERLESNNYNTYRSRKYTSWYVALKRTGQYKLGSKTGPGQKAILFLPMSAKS
Torsin-1A (Homo sapiens), sequence (O14656 whole entry, looked up): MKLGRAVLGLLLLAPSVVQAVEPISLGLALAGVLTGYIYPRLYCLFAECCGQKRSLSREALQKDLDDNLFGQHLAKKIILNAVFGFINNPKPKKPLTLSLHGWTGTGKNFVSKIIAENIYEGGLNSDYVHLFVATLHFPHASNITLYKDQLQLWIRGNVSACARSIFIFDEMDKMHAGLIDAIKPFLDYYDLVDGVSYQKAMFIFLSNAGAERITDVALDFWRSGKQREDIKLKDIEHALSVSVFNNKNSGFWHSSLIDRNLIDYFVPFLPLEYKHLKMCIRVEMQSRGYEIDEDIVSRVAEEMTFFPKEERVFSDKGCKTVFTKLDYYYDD
Streptavidin (Streptomyces avidinii), sequence (P22629 whole entry, looked up): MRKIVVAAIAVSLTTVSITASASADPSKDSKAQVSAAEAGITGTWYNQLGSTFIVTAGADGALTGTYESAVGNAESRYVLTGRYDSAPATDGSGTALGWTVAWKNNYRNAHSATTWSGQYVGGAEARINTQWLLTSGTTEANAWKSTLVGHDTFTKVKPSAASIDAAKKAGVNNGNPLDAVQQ
Luciferin 4-monooxygenase (Photinus pyralis), sequence (P08659 whole entry, looked up): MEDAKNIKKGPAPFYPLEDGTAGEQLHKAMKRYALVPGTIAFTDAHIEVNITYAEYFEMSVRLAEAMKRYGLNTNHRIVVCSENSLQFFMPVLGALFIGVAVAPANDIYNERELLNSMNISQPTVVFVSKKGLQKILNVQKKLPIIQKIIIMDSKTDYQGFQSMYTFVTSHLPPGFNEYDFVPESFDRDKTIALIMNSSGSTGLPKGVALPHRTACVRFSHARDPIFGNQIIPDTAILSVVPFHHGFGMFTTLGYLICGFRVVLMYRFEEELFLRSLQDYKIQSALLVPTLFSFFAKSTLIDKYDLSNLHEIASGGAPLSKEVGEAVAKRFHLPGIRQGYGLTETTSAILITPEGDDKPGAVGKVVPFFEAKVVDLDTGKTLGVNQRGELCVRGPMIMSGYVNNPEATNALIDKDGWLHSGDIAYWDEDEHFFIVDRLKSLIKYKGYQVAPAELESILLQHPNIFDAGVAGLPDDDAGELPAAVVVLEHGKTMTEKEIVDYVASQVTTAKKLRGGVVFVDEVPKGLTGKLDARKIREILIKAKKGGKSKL
Follistatin (Homo sapiens), sequence (P19883 whole entry, looked up): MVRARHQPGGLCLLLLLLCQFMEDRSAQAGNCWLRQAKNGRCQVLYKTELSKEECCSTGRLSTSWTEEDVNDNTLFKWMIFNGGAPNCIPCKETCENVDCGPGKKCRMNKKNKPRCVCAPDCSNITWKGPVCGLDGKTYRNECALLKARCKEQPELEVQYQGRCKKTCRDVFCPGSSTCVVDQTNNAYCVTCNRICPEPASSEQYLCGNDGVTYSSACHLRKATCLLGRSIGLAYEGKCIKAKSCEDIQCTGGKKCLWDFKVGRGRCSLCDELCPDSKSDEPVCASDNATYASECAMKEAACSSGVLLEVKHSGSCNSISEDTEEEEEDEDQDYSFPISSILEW

As to `COc1ccc([Si](C)(C)[C@@H]2[C@@H](CCO)O[C@]3(C(=O)N(Cc4cccc(N5C(=O)COc6ccccc65)c4)c4ccccc43)[C@H]2C)cc1`, the composite z-score in test [1] is 0.279; in [2], 0.733; in [3], 0.0257; in test [4], 0.415; in test [5] it was -0.0428; in [6], 0.327. For the same compound, the composite z-score in the test with Lefty1 was 0.0695; in [8] it was 0.764; in test [10], -0.0772; in [15] it was 0.428; in test [16], 0.0633; with Torsin-1A (Homo sapiens) [17], -0.277. The values for the composite z-score (in the test with Torsin-1A (Homo sapiens) [18]; in [19]) were -0.491 and 0.45, respectively. Also, the z-score was -1.04 in test [7]; -0.123 (inactive) in test [9]; -7.12 (inactive) in test [11]; -0.17 (inactive) in test [12]; 6.98 (inactive) in [13]; 0.586 (inactive) in test [14].
For the compound `CC(C)CN1C(=O)[C@@]2(Cc3ccccc31)c1ccccc1C(=O)N(Cc1ccccc1)[C@H]2c1ccc(CO)cc1`, the composite z-score is -0.966 in test [1]; -1.28 in test [2]; -0.457 in test [3]; -0.492 in [4]; -1.72 in test [5]; -0.776 in test [6]. In addition, the composite z-score was -0.78 in the test on Lefty1; 0.145 in test [8]; -0.631 in test [10]; -0.64 in test [15]; -0.102 in [16]; -0.971 in the test with Torsin-1A (Homo sapiens) [17]. In addition, the composite z-score with Torsin-1A (Homo sapiens) [18] was -0.359; in test [19], -1.05. In addition, the z-score in [7] is -0.204; in test [9] it was -0.336 (inactive); in test [11] it was 0.174 (inactive); in test [12] it was -0.221 (inactive); in test [13] it was -0.295 (inactive); in test [14], 0.378 (inactive).
On to `CC1CC/C=C\[C@H]2OC34C=CCN(Cc5ccccc5)C(=O)[C@H]3N(CCO)C(=O)[C@@H]4C2C(=O)O1` (stereo not given in full), for which the composite z-score in test [1] is 0.364; in [2] it was 0.324; in [3] it was -0.106; in test [4], -0.785; in test [5], -0.418; in test [6], -0.43. Moreover, the composite z-score is -0.592 in the test with Lefty1; -0.162 in test [8]; 0.478 in test [10]; -0.492 in test [15]; -0.176 in [16]; 2.37 with Torsin-1A (Homo sapiens) [17]. Moreover, the composite z-score with Torsin-1A (Homo sapiens) [18] is 2.58; in test [19] it was -0.218. Further, the z-score was -0.322 in test [7]; -0.573 (inactive) in test [9]; -0.273 (inactive) in [11]; 0.836 (inactive) in [12]; -0.0778 (inactive) in test [13]; 0.151 (inactive) in test [14].
On to `COc1ccc(C#Cc2ccc3c(c2)[C@]2(C(=O)N3)[C@H](C(N)=O)[C@H]3C(=O)O[C@H](c4ccccc4)[C@H](c4ccccc4)N3[C@@H]2c2ccc(O)cc2)cc1`, for which the composite z-score in [1] turned out to be 1.69; in test [2], 1.22; in test [3] it was 1.6; in test [4] it was 0.844; in test [5], 0.658; in [6], 0.717. Further, the composite z-score in the test with Lefty1 was 0.339; in [8] it was 0.317; in test [10], 0.138; in test [15], 0.214; in test [16] it was -0.128; with Torsin-1A (Homo sapiens) [17], 0.369. Besides, the composite z-score in the test with Torsin-1A (Homo sapiens) [18] is 1.03; in [19], 0.794. Further, the z-score in [7] is -1.4; in test [9], 0.734 (inactive); in test [11] it was -4.69 (inactive); in test [12], -0.755 (inactive); in test [13], -0.465 (inactive); in [14], -0.332 (inactive).
On to `CC(C)N1CC=CC23O[C@@H]4C=CCOC(=O)[C@@H]4[C@H]2C(=O)N(CCCCCCO)[C@@H]3C1=O` (stereo not given in full), for which the composite z-score in test [1] was -0.249; in [2], -0.407; in [3] it was -0.181; in test [4] it was -1.66; in test [5] it was -0.663; in [6], -1.19. The composite z-score with Lefty1 is -0.0359; in test [8], 0.666; in test [10] it was -0.301; in test [15], -0.665; in [16], -0.097; with Torsin-1A (Homo sapiens) [17], -2.54. For the same compound, the results for the composite z-score (with Torsin-1A (Homo sapiens) [18]; in [19]) were -0.976 and 1.08, respectively. The z-score is -0.525 in test [7]; 0.287 (inactive) in test [9]; -0.0015 (inactive) in test [11]; -0.839 (inactive) in [12]; -0.627 (inactive) in test [13]; -0.421 (inactive) in test [14].
